About 2,000 (36%) of roughly 5,500 compounds were called active. About 18% were inconclusive and are not listed. Rule as the data show it: active = normalized growth mostly below about 0.91 (no sharp cut-off); inconclusive = no clear call, values can overlap the other calls; inactive = mostly above about 0.92. Some of the results follow.
Test: chemical genetic growth profiling, strain panel (AID 1159580);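 also: tested at 20 µM; growth read once vehicle control cultures reached saturation at 30 °C; 1 = growth at the plate median or of vehicle wells; lower values mean less growth of the strain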
Details: growth OD
[1] = S. cerevisiae deletion strains, locus YDL101C, strain DUN1, stronger effect = lower value
[2] = S. cerevisiae deletion strains, locus YHR030C, strain SLT2, stronger effect = lower value
[3] = S. cerevisiae deletion strains, locus YJL095W, strain BCK1, stronger effect = lower value
[4] = S. cerevisiae deletion strains, locus YOR061W, strain CKA2, stronger effect = lower value

Measured: normalized growth

CS(=O)(=O)c1sc(C(=O)Sc2ccc(Cl)cc2)c2c1C=CCC2
inactive: [1] 0.92 | S. cerevisiae deletion strains, locus YJL128C, strain PBS2, stronger effect = lower value 0.894 | S. cerevisiae deletion strains, locus YPR106W, strain ISR1, stronger effect = lower value 0.928 | S. cerevisiae deletion strains, locus YPR111W, strain DBF20, stronger effect = lower value 0.929 | S. cerevisiae deletion strains, strain NNK1, stronger effect = lower value 0.907
active: S. cerevisiae deletion strains, locus YAR019C, strain CDC15, stronger effect = lower value 0.857 | S. cerevisiae deletion strains, locus YBL105C, strain PKC1, stronger effect = lower value 0.868 | S. cerevisiae deletion strains, locus YBR135W, strain CKS1, stronger effect = lower value 0.855 | S. cerevisiae deletion strains, locus YBR136W, strain MEC1, stronger effect = lower value 0.867 | S. cerevisiae deletion strains, locus YBR160W, strain CDC28, stronger effect = lower value 0.873 | S. cerevisiae deletion strains, locus YDL017W, strain CDC7, stronger effect = lower value 0.881 | S. cerevisiae deletion strains, locus YDL028C, strain MPS1, stronger effect = lower value 0.88 | S. cerevisiae deletion strains, locus YDL108W, strain KIN28, stronger effect = lower value 0.866 | S. cerevisiae deletion strains, locus YDL132W, strain cdc53, stronger effect = lower value 0.848 | S. cerevisiae deletion strains, locus YDL214C, strain PRR2, stronger effect = lower value 0.42 | S. cerevisiae deletion strains, locus YDR052C, strain DBF4, stronger effect = lower value 0.903 | S. cerevisiae deletion strains, locus YDR054C, strain cdc34, stronger effect = lower value 0.771 | S. cerevisiae deletion strains, locus YDR226W, strain ADK1, stronger effect = lower value 0.869 | S. cerevisiae deletion strains, locus YDR477W, strain SNF1, stronger effect = lower value 0.339 | S. cerevisiae deletion strains, locus YER123W, strain YCK3, stronger effect = lower value 0.368 | S. cerevisiae deletion strains, locus YER133W, strain GLC7, stronger effect = lower value 0.416 | S. cerevisiae deletion strains, locus YFL009W, strain cdc4, stronger effect = lower value 0.857 | S. cerevisiae deletion strains, locus YFL029C, strain CAK1, stronger effect = lower value 0.853 | S. cerevisiae deletion strains, locus YFR003C, strain YPI1, stronger effect = lower value 0.881 | S. cerevisiae deletion strains, locus YFR019W, strain FAB1, stronger effect = lower value 0.327 | S. cerevisiae deletion strains, locus YFR028C, strain CDC14, stronger effect = lower value 0.871 | S. cerevisiae deletion strains, locus YGR040W, strain KSS1, stronger effect = lower value 0.437 | S. cerevisiae deletion strains, locus YGR052W, strain FMP48, stronger effect = lower value 0.492 | S. cerevisiae deletion strains, locus YGR092W, strain DBF2, stronger effect = lower value 0.174 | [2] 0.374 | S. cerevisiae deletion strains, locus YHR079C, strain IRE1, stronger effect = lower value 0.349 | S. cerevisiae deletion strains, locus YHR082C, strain KSP1, stronger effect = lower value 0.511 | S. cerevisiae deletion strains, locus YHR205W, strain SCH9, stronger effect = lower value 0.206 | S. cerevisiae deletion strains, locus YIL147C, strain SLN1, stronger effect = lower value 0.886 | [3] 0.369 | S. cerevisiae deletion strains, locus YJL157C, strain FAR1, stronger effect = lower value 0.358 | S. cerevisiae deletion strains, locus YJR016C, strain ILV3, stronger effect = lower value 0.862 | S. cerevisiae deletion strains, locus YJR066W, strain TOR1 (second series), stronger effect = lower value 0.103 | S. cerevisiae deletion strains, locus YJR066W, strain TOR1, stronger effect = lower value 0.353 | S. cerevisiae deletion strains, locus YKL048C, strain ELM1, stronger effect = lower value 0.532 | S. cerevisiae deletion strains, locus YKL067W, strain YNK1, stronger effect = lower value 0.428 | S. cerevisiae deletion strains, locus YKL101W, strain HSL1, stronger effect = lower value 0.371 | S. cerevisiae deletion strains, locus YKL193C, strain SDS22, stronger effect = lower value 0.845 | S. cerevisiae deletion strains, locus YKL203C, strain TOR2, stronger effect = lower value 0.379 | S. cerevisiae deletion strains, locus YLR113W, strain HOG1, stronger effect = lower value 0.3 | S. cerevisiae deletion strains, locus YLR133W, strain CKI1, stronger effect = lower value 0.423 | S. cerevisiae deletion strains, locus YLR403W, strain SFP1, stronger effect = lower value 0.217 | S. cerevisiae deletion strains, locus YML070W, strain DAK1, stronger effect = lower value 0.397 | S. cerevisiae deletion strains, locus YMR001C, strain CDC5, stronger effect = lower value 0.836 | S. cerevisiae deletion strains, locus YMR205C, strain PFK2 (second series), stronger effect = lower value 0.458 | S. cerevisiae deletion strains, locus YMR277W, strain FCP1, stronger effect = lower value 0.838 | S. cerevisiae deletion strains, locus YNL006W, strain LST8, stronger effect = lower value 0.873 | S. cerevisiae deletion strains, locus YNL020C, strain ARK1, stronger effect = lower value 0.39 | S. cerevisiae deletion strains, locus YNL161W, strain CBK1, stronger effect = lower value 0.862 | S. cerevisiae deletion strains, locus YNL183C, strain NPR1, stronger effect = lower value 0.418 | S. cerevisiae deletion strains, locus YNL207W, strain RIO2, stronger effect = lower value 0.842 | S. cerevisiae deletion strains, locus YNL222W, strain SSU72, stronger effect = lower value 0.856 | S. cerevisiae deletion strains, locus YNL307C, strain MCK1 (second series), stronger effect = lower value 0.221 | S. cerevisiae deletion strains, locus YOL078W, strain AVO1, stronger effect = lower value 0.839 | S. cerevisiae deletion strains, locus YOL136C, strain PFK27, stronger effect = lower value 0.375 | [4] 0.256 | S. cerevisiae deletion strains, locus YOR119C, strain RIO1, stronger effect = lower value 0.527 | S. cerevisiae deletion strains, locus YOR231W, strain MKK1, stronger effect = lower value 0.353 | S. cerevisiae deletion strains, locus YOR329C, strain SCD5, stronger effect = lower value 0.876 | S. cerevisiae deletion strains, locus YPL031C, strain PHO85, stronger effect = lower value 0.308 | S. cerevisiae deletion strains, locus YPL153C, strain RAD53, stronger effect = lower value 0.279 | S. cerevisiae deletion strains, locus YPL204W, strain HRR25, stronger effect = lower value 0.286 | S. cerevisiae deletion strains, locus YPL209C, strain IPL1, stronger effect = lower value 0.854 | S. cerevisiae deletion strains, locus YPL256C, strain CLN2, stronger effect = lower value 0.521 | S. cerevisiae deletion strains, locus YPR025C, strain CCL1, stronger effect = lower value 0.863 | S. cerevisiae deletion strains, strain TSCII, stronger effect = lower value 0.841

CCCCSP(=O)(SCCCC)SCCCC
inactive: S. cerevisiae deletion strains, locus YAL013W, strain DEP1, stronger effect = lower value 1.01 | S. cerevisiae deletion strains, locus YBR021W, strain FUR4, stronger effect = lower value 1 | S. cerevisiae deletion strains, locus YBR229C, strain ROT2, stronger effect = lower value 1.01 | S. cerevisiae deletion strains, locus YCL029C, strain bik1, stronger effect = lower value 1.01 | S. cerevisiae deletion strains, locus YDL035C, strain GPR1, stronger effect = lower value 1.01 | S. cerevisiae deletion strains, locus YDL074C, strain BRE1, stronger effect = lower value 1.04 | [1] 1.02 | S. cerevisiae deletion strains, locus YDL134C, strain PPH21, stronger effect = lower value 1.01 | S. cerevisiae deletion strains, locus YDL185W, strain tfp1, stronger effect = lower value 1.01 | S. cerevisiae deletion strains, locus YDL192W, strain arf1, stronger effect = lower value 1.01 | S. cerevisiae deletion strains, locus YDR101C, strain arx1, stronger effect = lower value 1.01 | S. cerevisiae deletion strains, locus YDR150W, strain NUM1, stronger effect = lower value 1.01 | S. cerevisiae deletion strains, locus YDR162C, strain NBP2, stronger effect = lower value 1.02 | S. cerevisiae deletion strains, locus YDR318W, strain mcm21, stronger effect = lower value 1.01 | S. cerevisiae deletion strains, locus YDR388W, stronger effect = lower value 1.01 | S. cerevisiae deletion strains, locus YDR502C, strain sam2, stronger effect = lower value 1.01 | S. cerevisiae deletion strains, locus YEL061C, strain CIN8, stronger effect = lower value 1.01 | S. cerevisiae deletion strains, locus YER110C, stronger effect = lower value 1.01 | S. cerevisiae deletion strains, locus YER155C, strain BEM2, stronger effect = lower value 1.01 | S. cerevisiae deletion strains, locus YER167W, strain BCK2, stronger effect = lower value 1.02 | S. cerevisiae deletion strains, locus YGL078C, strain dbp3, stronger effect = lower value 1.01 | S. cerevisiae deletion strains, locus YGL086W, strain mad1, stronger effect = lower value 1 | S. cerevisiae deletion strains, locus YGL248W, strain PDE1, stronger effect = lower value 1.02 | S. cerevisiae deletion strains, locus YGR078C, strain PAC10, stronger effect = lower value 1.02 | S. cerevisiae deletion strains, locus YGR135W, strain pre9, stronger effect = lower value 1 | S. cerevisiae deletion strains, locus YGR229C, strain SMI1, stronger effect = lower value 1.04 | S. cerevisiae deletion strains, locus YGR252W, strain gcn5, stronger effect = lower value 0.984 | [2] 1.02 | S. cerevisiae deletion strains, locus YHR079C, strain IRE1 (second series), stronger effect = lower value 1.01 | S. cerevisiae deletion strains, locus YHR094C, strain hxt1, stronger effect = lower value 1 | S. cerevisiae deletion strains, locus YHR129C, strain ARP1, stronger effect = lower value 1.02 | S. cerevisiae deletion strains, locus YHR200W, strain rpn10, stronger effect = lower value 1 | S. cerevisiae deletion strains, locus YIL066C, strain RNR3, stronger effect = lower value 1.02 | S. cerevisiae deletion strains, locus YIL073C, strain SPO22, stronger effect = lower value 1.06 | S. cerevisiae deletion strains, locus YIL125W, strain kgd1, stronger effect = lower value 1.01 | S. cerevisiae deletion strains, locus YIR030C, strain dcg1, stronger effect = lower value 0.996 | [3] 1.05 | S. cerevisiae deletion strains, locus YJL134W, strain LCB3, stronger effect = lower value 1.02 | S. cerevisiae deletion strains, locus YJL168C, strain set2, stronger effect = lower value 1.01 | S. cerevisiae deletion strains, locus YJL187C, strain SWE1 (second series), stronger effect = lower value 1.01 | S. cerevisiae deletion strains, locus YJR043C, strain POL32, stronger effect = lower value 1.01 | S. cerevisiae deletion strains, locus YJR075W, strain HOC1, stronger effect = lower value 1.02 | S. cerevisiae deletion strains, locus YKL009W, strain mrt4, stronger effect = lower value 0.961 | S. cerevisiae deletion strains, locus YKL068W, stronger effect = lower value 1.01 | S. cerevisiae deletion strains, locus YKL085W, strain MDH1 (second series), stronger effect = lower value 1.01 | S. cerevisiae deletion strains, locus YKL085W, strain MDH1, stronger effect = lower value 1.01 | S. cerevisiae deletion strains, locus YKL190W, strain CNB1, stronger effect = lower value 1.02 | S. cerevisiae deletion strains, locus YKR001C, strain vps1, stronger effect = lower value 1.01 | S. cerevisiae deletion strains, locus YLR039C, strain RIC1, stronger effect = lower value 1.05 | S. cerevisiae deletion strains, locus YLR058C, strain SHM2, stronger effect = lower value 1.01 | S. cerevisiae deletion strains, locus YLR102C, strain apc9, stronger effect = lower value 0.995 | S. cerevisiae deletion strains, locus YLR262C, strain YPT6, stronger effect = lower value 1.04 | S. cerevisiae deletion strains, locus YLR268W, strain sec22, stronger effect = lower value 1.01 | S. cerevisiae deletion strains, locus YLR330W, strain CHS5, stronger effect = lower value 1.01 | S. cerevisiae deletion strains, locus YLR342W, strain FKS1 (second series), stronger effect = lower value 1.04 | S. cerevisiae deletion strains, locus YLR371W, strain rom2, stronger effect = lower value 0.999 | S. cerevisiae deletion strains, locus YLR418C, strain cdc73, stronger effect = lower value 1.02 | S. cerevisiae deletion strains, locus YML016C, strain PPZ1, stronger effect = lower value 1.02 | S. cerevisiae deletion strains, locus YML032C, strain rad52, stronger effect = lower value 1.01 | S. cerevisiae deletion strains, locus YML124C, strain tub3, stronger effect = lower value 1.01 | S. cerevisiae deletion strains, locus YMR078C, strain ctf18, stronger effect = lower value 1.01 | S. cerevisiae deletion strains, locus YMR223W, strain ubp8, stronger effect = lower value 1 | S. cerevisiae deletion strains, locus YMR263W, strain SAP30, stronger effect = lower value 1.02 | S. cerevisiae deletion strains, locus YMR307W, strain GAS1, stronger effect = lower value 1.2 | S. cerevisiae deletion strains, locus YNL067W, strain RPL9B, stronger effect = lower value 1.01 | S. cerevisiae deletion strains, locus YNL128W, strain TEP1, stronger effect = lower value 1.01 | S. cerevisiae deletion strains, locus YNL153C, strain GIM3, stronger effect = lower value 1.01 | S. cerevisiae deletion strains, locus YNL233W, strain BNI4, stronger effect = lower value 1.01 | S. cerevisiae deletion strains, locus YNL250W, strain rad50, stronger effect = lower value 1.01 | S. cerevisiae deletion strains, locus YNL271C, strain bni1, stronger effect = lower value 0.998 | S. cerevisiae deletion strains, locus YNL298W, strain CLA4, stronger effect = lower value 1.02 | S. cerevisiae deletion strains, locus YNL307C, strain MCK1, stronger effect = lower value 0.992 | S. cerevisiae deletion strains, locus YNL322C, strain KRE1, stronger effect = lower value 1.01 | S. cerevisiae deletion strains, locus YNR052C, strain pop2, stronger effect = lower value 1.01 | S. cerevisiae deletion strains, locus YOL006C, strain TOP1, stronger effect = lower value 1.07 | S. cerevisiae deletion strains, locus YOL012C, strain htz1 0.841 | S. cerevisiae deletion strains, locus YOL147C, strain pex11, stronger effect = lower value 1.01 | [4] 1.01 | S. cerevisiae deletion strains, locus YOR069W, strain VPS5, stronger effect = lower value 1.02 | S. cerevisiae deletion strains, locus YOR136W, strain idh2, stronger effect = lower value 1 | S. cerevisiae deletion strains, locus YOR144C, strain elg1, stronger effect = lower value 1.02 | S. cerevisiae deletion strains, locus YOR184W, strain ser1, stronger effect = lower value 0.987 | S. cerevisiae deletion strains, locus YOR316C, strain cot1, stronger effect = lower value 1.01 | S. cerevisiae deletion strains, locus YPL055C, strain LGE1, stronger effect = lower value 1.03 | S. cerevisiae deletion strains, locus YPL241C, strain CIN2, stronger effect = lower value 1.02 | S. cerevisiae deletion strains, locus YPR119W, strain clb2, stronger effect = lower value 1.01 | S. cerevisiae deletion strains, locus YPR141C, strain kar3, stronger effect = lower value 1.02 | S. cerevisiae deletion strains, locus YPR163C, strain tif3, stronger effect = lower value 1.01 | S. cerevisiae deletion strains, locus YPR167C, strain met16, stronger effect = lower value 1 | S. cerevisiae deletion strains, strain wtn01, stronger effect = lower value 0.996 | S. cerevisiae strains, strain wild type, stronger effect = lower value 1.02
